What all share (experiment): NCI-60 one-dose screen, 48 h (100 = growth as untreated, 0 = no growth, -100 = all killed)
Conditions in all cases: 10 µM unless noted

Experiment [1] relates to HCT-15 colon.
The subject of experiment [2] is HT29 colon.
The test system of experiment [3] is SNB-75 CNS.
Experiment [4] has as its system SNB-19 CNS.
Experiment [5] deals with U251 CNS.
Experiment [6] relates to PC-3 prostate.
Experiment [7] deals with SK-MEL-5 melanoma.
Experiment [8] deals with UACC-62 melanoma.
For experiment [9], the system named is LOX IMVI melanoma.
Experiment [10] deals with SK-MEL-28 melanoma.

Compounds without any hit were thinned out: in the full panel of roughly 83,000, 20% have a hit.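 Plates (96-well) were seeded with cells, treated with compound at one concentration, and incubated for 48 hours before percent growth was determined.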 Unmarked numbers belong to inactive results. The source made the active and inactive calls. The calls were made as follows: active = growth percent below 10; inactive = the rest.

Take `Nc1c(F)cc(-c2nc3cc(F)ccc3[se]2)cc1Br`: the growth in [1] is 18.5%; in experiment [2] it was 5.05% (active); in experiment [3], 73.4%; in experiment [4] it was 94.5%; in experiment [5], 87.5%; in experiment [6], 66.4%. For the same molecule, the growth is 50% in experiment [7], 47.5% in experiment [8], 90.1% in experiment [9] and 106% in [10].
On to `CCC1(C(C)C)C(=O)NC(=S)NC1=O`, for which the growth was 97.6% in [1]; 112% in [2]; 95.5% in experiment [3]; 108% in experiment [4]; 95.9% in experiment [5]; 95.6% in [6]. Moreover, the growth in [7] is 98.8%; in [8], 103%; in [9], 102%; in experiment [10], 109%.
With `COP(=O)(OC)C(O)c1ccc(Cl)cc1` (stereo not drawn), the growth in [1] is 102%; in experiment [2] it was 96.1%; in experiment [3], 89.4%; in experiment [4], 110%; in [5], 104%; in experiment [6] it was 94.3%. For the same molecule, the growth was 98.7% in [7], 101% in experiment [8], 96.8% in [9] and 109% in experiment [10].
In the case of `CCOC(=S)S[C@H]1C[C@@H]2[C@H](CC[C@]3(C)C(=O)CC[C@@H]23)[C@@]2(C)CCC(=O)C=C12`, the growth in experiment [1] is 101%; in [2] it was 111%; in experiment [3], 93.1%; in experiment [4] it was 99.5%; in experiment [5], 102%; in experiment [6], 106%. The growth was 103% in experiment [7], 94.3% in experiment [8], 97.9% in experiment [9] and 104% in experiment [10].
Consider `CC(=O)OC1CCC2(C)C(CCC3C2CC(=O)C2(C)C3CC(Sc3ccc(N(CCCl)CCCl)cc3)C2C(C)=O)C1` (stereo not drawn), for which the growth was 50.5% in experiment [1]; 11.9% in [2]; 111% in experiment [3]; 82.7% in experiment [4]; 68.1% in experiment [5]; 85.5% in experiment [6]. For the same molecule, the growth is 93% in experiment [7], 67.9% in [8], 55.1% in experiment [9] and 99.8% in experiment [10].
Take `O=C1N[C@@H]2[C@@H](O)[C@@H](O)[C@H](O)C[C@H]2c2cc3c(c(O)c21)OCO3`: the growth in [1] was 1.81% (active); in experiment [2] it was -14.9% (active); in experiment [3], -25.3% (active); in experiment [4] it was -8.68% (active); in [5] it was -10.5% (active); in [6] it was -8.66% (active). Besides, the figures for the growth in [7], in experiment [8] and in [9] were -72.7% (active), -48.3% (active) and -48.8% (active), respectively.
As to `CC(=O)ONc1ccc([N+](=O)[O-])c(C(F)(F)F)c1`, the growth in experiment [1] was 108%; in experiment [2], 108%; in experiment [3], 82.9%; in experiment [4], 107%; in experiment [5], 104%; in experiment [6] it was 95.4%. The growth is 109% in [7], 96.8% in [8], 98.8% in experiment [9] and 110% in [10].
Take `O=C(Nc1ccncc1F)c1cn(CC2CC2)c2ccccc12`: the growth in experiment [1] is 97.3%; in [2], 102%; in [3], 103%; in experiment [4] it was 97.2%; in experiment [5] it was 98.4%; in experiment [6] it was 97.6%. The figures for the growth in [7], in experiment [8] and in experiment [9] were 97.3%, 95.3% and 97%, respectively.
On to `O=NN1CCCc2cccc(O)c21`, for which the growth in experiment [1] was 27.2%; in [2], 94.6%; in experiment [3] it was 21.8%; in experiment [4], 31%; in experiment [5], 21.9%; in [6], 51.8%. In addition, the growth in experiment [7] is 19.9%; in experiment [8] it was 26.7%; in experiment [9], 23.9%; in [10], 67.2%.
Turning to `COC(=O)[C@@H](C)C[C@H](Cc1ccccc1)NC(=O)c1cccc([C@@H](C[C@H](C(C)C)N(C)C(=O)[C@@H](NC(=O)[C@H]2CCCCN2C)C(C)C)OC(C)=O)n1`, the growth was 10.6% in experiment [1]; 6.05% (active) in experiment [2]; 26.5% in experiment [3]; 18.5% in experiment [4]; 14.6% in experiment [5]; 28.7% in experiment [6]. Moreover, the growth in [7] is -50.6% (active); in experiment [8] it was 29.1%; in experiment [9], 13.6%; in [10], 67.2%.
For the molecule `CC12CC(=O)C3(SC#N)C(CCC4=CC(=O)CCC43C)C1CCC2=O` (stereo not drawn), the growth was 34.5% in experiment [1]; 64.2% in [2]; 93.6% in experiment [3]; 96% in experiment [4]; 101% in experiment [5]; 104% in [6]. The growth in experiment [7] is 101%; in experiment [8], 89.3%; in experiment [9], 80.8%; in experiment [10] it was 94.7%.
`CC[C@H](C)[C@H](NC(=O)[C@H]1CCCCN1C)C(=O)N(C)[C@H](C[C@@H](O)c1nc(C(=O)N[C@@H](Cc2ccccc2)C[C@H](C)C(=O)O)cs1)C(C)C`: the growth in experiment [1] was 96.5%; in [2], 83.1%; in experiment [3], 59.7%; in experiment [4] it was 65.2%; in experiment [5], 52.9%; in [6], 81.2%. Also, the growth in experiment [7] is 63.7%; in experiment [8], 41.1%; in experiment [9], 52.2%; in [10], 82.8%.
As for `C[S+]1C=Cc2ccccc2C1c1ccc(Cl)cc1` (stereo not drawn), the growth in [1] was 96.8%; in experiment [2] it was 84.9%; in experiment [3], -70.7% (active); in experiment [4] it was 110%; in [5] it was 67%; in experiment [6], 73.5%. For the same molecule, the growth in experiment [7] is 99.3%; in experiment [8], 95.8%; in experiment [9], 91.1%; in experiment [10] it was 103%.
With `O=C(O)C(O)C(O)C1[O][Sb]([c]2ccc([N+](=O)[O-])cc2)[O]C1CO` (stereo not drawn), the growth in experiment [1] is 95.8%; in experiment [2], 101%; in [3], 99.1%; in experiment [4], 94.9%; in experiment [5], 101%; in experiment [6] it was 100%. Besides, the growth was 103% in experiment [7], 91.9% in [8], 101% in experiment [9] and 106% in experiment [10].

Values taken from PubChem BioAssay (NCI).
